# High-throughput results: PubChem, Broad Institute
# The list is a sample of the results.
# aSyn 5UTR act: Activators via SNCA 5'UTR binding, MLPCN | alpha-synuclein 5'UTR reporter, activators screen | activity score, % (tested at 7.5 µM), hits read low | hit rate 7.1% among 300,000 | AID 1814; in the data active = activity score below about -60%
# Numbers without * were called inactive.
SMILES,aSyn 5UTR act
Nc1c(Cl)cc(C2=NCCn3c2c2ccc([N+](=O)[O-])cc2[n+]3[O-])cc1Cl,61.0
Cc1ccccc1Nc1nnc(SCC(=O)NC(=O)Nc2ccc3c(c2)OCCO3)s1,-85.6*
Brc1ccccc1OCCCCn1cnc2ccccc21,-138.1*
CCOc1ccc(N2C(N)=NC(N)=NC2(C)C)cc1,66.2
Cc1ccc2nc(-c3ccc(NS(=O)(=O)c4c(C)n(C)c(=O)n(C)c4=O)cc3)sc2c1,-94.4*
CS(=O)(=O)c1ccccc1COC(=O)Nc1ccc(Cl)cc1,-69.6*
COc1ccc(-c2cc(-c3c(O)c(OC)c4occc4c3OC)[nH]n2)cc1OC,-71.0*
COc1ccc(/C=C2\N=C(SC)N(C)C2=O)cc1,-62.8*
C/C(N)=C(/C#N)C(=O)CSc1nnc(Nc2ccccc2C)s1,-77.1*
COC(=O)Cn1ncn2c(cc3oc(C)cc32)c1=O,-118.5*
O=C(Cc1cccs1)N/N=C/C=C\c1ccco1,-77.8*
CC(=O)NC(c1ccc(C)cc1)c1cc(Cl)c2cccnc2c1O (stereo not given),59.9
COc1ccc(-n2c(SCC(=O)Nc3ccc(Br)cc3)nc(O)cc2=O)cc1,-118.9*
O=C(Nc1ccc(F)cc1)Nc1ccc2ccccc2n1,-105.6*
Cc1ccc2nc(NC(=O)CSCC(=O)OCC(=O)c3ccccc3)sc2c1,61.7
COc1ccc2c(c1)Cc1sc(NC(=O)c3ccco3)nc1-2,-264.7*
CC(=O)c1ccc(Nc2ccc(-c3ccccc3C)nn2)cc1,-147.7*
O=C(NCCc1ccc(F)cc1)Nc1ccc2c(c1)OCO2,-138.9*
Cc1ccc(NC(=O)Nc2ccc(Cl)cc2)c(Br)c1,-154.9*
O=C(COc1cccc2c1CCNC2=O)Nc1cccc(C(F)(F)F)c1,-84.4*
c1ccc(-c2ccc3c(n2)CCCO3)cc1,-112.8*
O=C(Nc1ccc(N2CCN(C(=O)c3ccccc3)CC2)cc1)c1ccc(Br)o1,-69.4*
O=C1NC(=Nc2ccc(O)cc2)S/C1=C/c1ccco1,-87.8*
CCc1ccc(C(=O)/C=C/c2cnn(C)c2C)s1,-117.5*
O=C(NCCc1ccc(Cl)cc1)c1ccc2c(c1)OCO2,-121.2*
SMILES,aSyn 5UTR act
O=C(Nc1cccc(Cl)c1N1CCCC1)c1cccc(-c2cc3ccccc3oc2=O)c1,-100.9*
Cc1cc(C(=O)COC(=O)c2ccc([N+](=O)[O-])o2)c(C)n1CC1CCCO1 (stereo not given),-127.9*
O=[N+]([O-])c1ccc(C(O)CSC(=S)N2CCCCC2)cc1 (stereo not given),-181.3*
CN(C)CCN(C(=O)c1ccc(Br)s1)c1nc2cc3c(cc2s1)OCCO3,-71.5*
O=C(CN1CCCC1)Nc1ccc(-c2nc3cc(NC(=O)CN4CCCC4)ccc3o2)cc1,-118.5*
CC(=O)Nc1ccc(SCC(=O)Nc2sccc2C#N)cc1,-111.1*
O=C(/C=C/c1cccs1)Nc1cccnc1,-174.5*
COc1cccc(/C=C2\CCC(C3CCCC3)C2=O)c1OC (stereo not given),-163.3*
CCN(C(=O)c1cc2c(=O)[nH]c3ccc(C)cc3c2s1)c1cccc(C)c1,-217.3*
CSc1cccc(NC(=O)c2ccco2)c1,-75.1*
CCOc1cc(/C=C2\CN(C)C/C(=C\c3ccc(O)c(OCC)c3)C2=O)ccc1O,96.5
Cn1nccc1C(=O)N/N=C/c1c(O)ccc2ccccc12,91.5
Cn1c(NC(=O)CCC2CCCCC2)cc(=O)n(C)c1=O,-62.8*
Cc1ccc2nc(C3CCCCC3)[nH]c2c1,-93.5*
CCOc1cccc(OCCOc2ccccc2[N+](=O)[O-])c1,-110.3*
CC(=O)Cn1cnc2sc(-c3ccccc3)cc2c1=O,-175.2*
CN(C)c1ccnc2sc(C(=O)c3ccc(Br)cc3)c(N)c12,-85.4*
CCOc1cc(C)c(S(=O)(=O)Nc2ccc3cn[nH]c3c2)cc1C,-73.7*
O=C(c1ccc(F)cc1)c1cc2ccccc2o1,-171.4*
COc1ccc(CC(=O)c2ccc(OC3OC(CO)C(O)C(O)C3O)cc2O)cc1 (stereo not given),-68.7*
Cc1cc(C)cc(NC(=O)C(=O)NCCCN2CCCC2=O)c1,-106.2*
N#CC1=C(N)OC2=C(CCc3ccccc32)C1c1ccccc1 (stereo not given),70.4
Cc1ccc(Cn2ccc(NC(=O)c3nn(C)cc3Cl)n2)cc1,-112.4*
COc1ccc(/C=C/c2nc(N)nc(-c3ccccc3O)n2)cc1,-116.2*
CSCCC(=O)Nc1ccc(C(C)=O)cc1,-143.4*
SMILES,aSyn 5UTR act
Cc1csc(SCC(=O)Nc2ccc3c(c2)OCCO3)n1,-66.9*
COc1ccc(NC(=O)c2cnn(-c3ccccc3)c2C)cc1OC,-152.8*
CC(C)c1cc(C(=O)Nc2cc(Cl)ccc2O)no1,-290.0*
CC(C)CN1C(=O)c2ccc(NC(=O)c3ccccc3F)cc2C1=O,-144.3*
CCCCOc1ccc(-c2ncc([N+](=O)[O-])cn2)cc1,-132.5*
CC(=O)Nc1cccc(C(=O)N/N=C/c2ccc(F)cc2)c1,-115.1*
COc1ccc2nc(NC(=O)c3ccc4ncsc4c3)sc2c1,-133.7*
CC(=O)Oc1ccc(C(=O)[C@H]2[C@H]3C(=O)N(c4ccc(C)cc4)C(=O)[C@H]3[C@@H]3C=CC=NN32)cc1,-62.4*
CC(C)(C)NC(=O)COc1ccc(-c2ccccc2)cc1,-110.5*
COc1cc(OC)c(OC)cc1/C=C/c1cc(C(F)(F)F)[nH]c(=O)n1,-121.1*
CC(C)(C)C(=O)N1CCN(c2nc3ccc(Br)cc3s2)CC1,-163.9*
O=C(Nc1ccc2c3c(cccc13)CC2)c1ccco1,-64.7*
c1ccc2c(c1)CC(N1CCCCC1)c1ccccc1S2 (stereo not given),89.8
CCOC(=O)CC(=O)CSc1ncnc2c1cnn2-c1ccccc1,-104.5*
Cc1cc(C(=O)COc2cccnc2[N+](=O)[O-])c(C)n1-c1ccccc1F,67.5
COc1ccc(-c2cccc(C(=O)N3CCOCC3)c2)cc1,-79.8*
Cc1ccc2nc(-c3ccc(NC(=O)COCC(=O)O)cc3)sc2c1,-96.0*
C(#Cc1ccc2c(c1)COc1c3ccccc3nn1-2)c1ccccc1,-207.8*
Cc1cc(NC(=O)c2ccc(Cl)cc2Cl)no1,-185.1*
O=C(Nc1cccc2ncccc12)c1ccc(-c2ccc(Br)cc2)o1,-79.2*
COc1ccc(C(=O)NCCOc2ccccc2Cl)c(OC)c1OC,-153.9*
Cc1ccc(O)c(-c2cc(-c3cccc(F)c3)n[nH]2)c1,-96.2*
CCOC(=O)/C(N=Nc1ccc2c(c1)OCO2)=C(\C)O,-123.3*
NCCCn1c(C(=O)c2ccc(Cl)cc2)c2ccc([N+](=O)[O-])cc2[n+]1[O-],60.1
O=C(N/N=C/c1ccncc1)c1nc2ccccc2c(=O)[nH]1,-66.4*
SMILES,aSyn 5UTR act
Cc1ccc(C)c(NC(=S)NC(NC(=O)Cc2cccc3ccccc23)C(Cl)(Cl)Cl)c1 (stereo not given),111.7
Cc1cc(C)c(C#N)c(SCc2nnc(-c3ccccc3)o2)n1,102.4
COc1ccc(-c2noc(CN(C)Cc3ccccc3)n2)c(OC)c1OC,-68.1*
FC(F)(F)c1ccc(C2NCCc3sccc32)cc1 (stereo not given),-62.9*
Cc1noc(C)c1COc1ccc(CC(=O)NCc2ccccc2)cc1,71.9
O=C(NCc1ccco1)C(=O)c1c[nH]c2ccccc12,-79.0*
CCc1sc(C(=O)Nc2nc(C)cs2)cc1C,-81.9*
COc1ccccc1-c1nn2c(-c3ccco3)nnc2s1,-196.3*
CCOc1cc(CNc2ccc3c(c2)CCC3)ccc1OC,-162.7*
CC(=O)Nc1cccc(Oc2nc(-c3ccccn3)nc3ccccc23)c1,-128.6*
CCOCCCNC(=O)c1cc2c(=O)n(CC)c3ccccc3c2s1,-79.9*
